Laboratory results from PubChem BioAssay (NCI).
Compounds without any hit were thinned out: in the full panel of roughly 79,000, 15% have a hit. The source made the active and inactive calls. No stated cut-off is given here; in the data, active means growth inhibition above about 70%; inactive means the rest.

Assays:
[1] = NCI Yeast Anticancer Drug Screen. Data for the rad52 strain (AID 147);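 further: 0% = growth of vehicle-treated control cultures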; settings: S. cerevisiae rad52 mutant growth inhibition, hits give high values
Method in brief: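 Vehicle-treated cultures served as the reference for growth inhibition of compound-exposed yeast bearing a DNA repair mutation.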

[2] = NCI Yeast Anticancer Drug Screen. Data for the wt1 strain (AID 149);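 further: 0% = growth of vehicle-treated wt1 cultures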; settings: S. cerevisiae wt1 strain (SPY 50644) growth inhibition, hits give high values
Method in brief: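 wt1 strain grown with compound or vehicle; inhibition taken from the growth difference.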

[3] = NCI Yeast Anticancer Drug Screen. Data for the rad50EPP+ strain (AID 151);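 further: 0% = growth of vehicle-treated control cultures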; settings: S. cerevisiae rad50 mutant strain, hits give high values
Method in brief: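 In this screen, rad50EPP+ yeast were exposed to compounds. Growth inhibition was scored against vehicle-treated controls.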

[4] = NCI Yeast Anticancer Drug Screen. Data for the mgt1 strain (AID 153); settings: S. cerevisiae mgt1 mutant growth inhibition, hits give high values
Method in brief: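 mgt1 strain exposed; growth vs vehicle control recorded as inhibition.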

[5] = NCI Yeast Anticancer Drug Screen. Data for the rad50 strain (AID 155);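 further: 0% = growth of vehicle-only cultures of the same strain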; settings: S. cerevisiae rad50 strain growth inhibition, hits give high values
Method in brief: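 DNA repair mutant yeast, compound exposure, growth read-out; inhibition is taken relative to vehicle.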

[6] = NCI Yeast Anticancer Drug Screen. Data for the mec2-1 strain (AID 157); settings: S. cerevisiae mec2-1 strain, hits give high values
Method in brief: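 Vehicle-treated cultures served as reference for growth inhibition of compound-exposed mec2-1 yeast.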

[7] = NCI Yeast Anticancer Drug Screen. Data for the rad14 strain (AID 159);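 further: 0% = growth of vehicle-treated control cultures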; settings: S. cerevisiae rad14 strain growth inhibition, hits give high values
Method in brief: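 DNA repair-defective yeast, compound-exposed; % growth inhibition derived by comparison with vehicle-treated controls.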

[8] = NCI Yeast Anticancer Drug Screen. Data for the sgs1 mgt1 strain (AID 161);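 further: 0% = growth of cultures given vehicle only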; settings: S. cerevisiae sgs1 mgt1 strain, hits give high values
Method in brief: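 Test agents were incubated with a DNA-repair-mutant yeast strain. Growth was then read and compared against vehicle-treated controls.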

[9] = NCI Yeast Anticancer Drug Screen. Data for the CLN2oe strain (AID 163);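 further: 0% = growth of vehicle-only control cultures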; settings: S. cerevisiae CLN2oe strain, hits give high values
Method in brief: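 Inhibition relative to vehicle-treated yeast is reported. Cells: strain with genetic alteration in cell-cycle control, grown with compound.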

[10] = NCI Yeast Anticancer Drug Screen. Data for the cln2 rad14 strain (AID 165);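 further: 0% = growth equal to vehicle treated cultures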; settings: S. cerevisiae cln2 rad14 strain, hits give high values
Method in brief: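 Each compound was tested on cln2 rad14 yeast. Inhibition of growth was calculated against vehicle-exposed controls.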

[11] = NCI Yeast Anticancer Drug Screen. Data for the bub3 strain (AID 167); settings: S. cerevisiae bub3 mutant strain, hits give high values
Method in brief: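 In this screen, a yeast mutant lacking normal mitotic checkpoint function is challenged with compound. Relative growth versus vehicle gives the inhibition value.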

[12] = NCI Yeast Anticancer Drug Screen. Data for the wt2 strain (AID 169);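 further: 0% = growth of vehicle-treated yeast cultures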; settings: S. cerevisiae wt2 strain growth inhibition, hits give high values
Method in brief: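 Inhibition of yeast growth was determined after compound treatment, normalised to controls receiving only vehicle.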

[13] = NCI Yeast Anticancer Drug Screen. Data for the mlh1 strain (AID 171);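 further: 0% = growth of vehicle-treated control cultures of the same strain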; settings: S. cerevisiae mlh1 strain growth inhibition, hits give high values
Method in brief: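 Vehicle-normalised growth inhibition of a repair- or checkpoint-altered yeast strain following compound treatment.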

[14] = NCI Yeast Anticancer Drug Screen. Data for the sgs1 strain (AID 173);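 further: 0% = growth of vehicle-only control cultures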; settings: S. cerevisiae sgs1 mutant, hits give high values
Method in brief: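 Screen format: yeast with repair or checkpoint alterations, compound exposure, growth read relative to vehicle.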

[15] = NCI Yeast Anticancer Drug Screen. Data for the mlh1 rad18 strain (AID 175); settings: S. cerevisiae mlh1 rad18 strain growth inhibition, hits give high values
Method in brief: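 Vehicle-treated cultures served as the reference for growth inhibition in a yeast strain carrying DNA damage repair alterations exposed to each compound.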

[16] = NCI Yeast Anticancer Drug Screen. Data for the rad18 strain (AID 177); settings: S. cerevisiae rad18 mutant growth inhibition, hits give high values
Method in brief: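 Test articles were incubated with altered yeast defective in DNA damage repair. Results are given as inhibition of growth versus vehicle.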

[17] = at 5.0 µM (retest, dose inferred, filed as 0.5)
[18] = at 50.0 µM (retest, dose inferred, filed as 5.0)

Measured: growth inhibition

O=C(O)c1cccc2cccc(-c3c4ccc(=O)cc-4oc4cc(O)ccc34)c12
active: [1]; at 11.0 µM 79% | [1]; at 33.0 µM 78% | [1]; at 100.0 µM 94% | [2]; at 100.0 µM 94% | [3]; at 11.0 µM 70% | [3]; at 33.0 µM 73% | [3]; at 100.0 µM 93% | [4]; at 11.0 µM 79% | [4]; at 33.0 µM 88% | [4]; at 100.0 µM 96% | [5]; at 11.0 µM 82% | [5]; at 33.0 µM 79% | [5]; [18] 97% | [5]; at 50.0 µM 90.5% | [5]; at 100.0 µM 92% | [6]; at 11.0 µM 85% | [6]; at 33.0 µM 85% | [6]; [18] 94% | [6]; at 50.0 µM 91.5% | [6]; at 100.0 µM 93% | [7]; at 33.0 µM 74% | [7]; at 100.0 µM 93% | [8]; [18] 95% | [9]; at 11.0 µM 70% | [9]; at 33.0 µM 81% | [9]; at 100.0 µM 90% | [10]; [18] 95% | [11]; [17] 72% | [11]; at 11.0 µM 91% | [11]; at 33.0 µM 93% | [11]; [18] 94% | [11]; at 100.0 µM 92% | [12]; at 33.0 µM 85% | [12]; at 100.0 µM 96% | [13]; at 33.0 µM 87% | [13]; at 100.0 µM 91% | [14]; at 11.0 µM 74% | [14]; at 33.0 µM 85% | [14]; at 100.0 µM 95% | [15]; [18] 98% | [15]; at 50.0 µM 90% | [16]; at 11.0 µM 71% | [16]; at 33.0 µM 79% | [16]; at 100.0 µM 94%
inactive: [1]; at 1.2 µM 8% | [1]; at 3.7 µM 33% | [2]; at 1.2 µM -5% | [2]; at 3.7 µM 5% | [2]; at 11.0 µM 54% | [2]; at 33.0 µM 69% | [3]; at 1.2 µM 10% | [3]; at 3.7 µM 29% | [4]; at 1.2 µM 20% | [4]; at 3.7 µM 41% | [5]; at 1.2 µM 29% | [5]; at 3.7 µM 56% | [5]; [17] 29% | [6]; at 1.2 µM 18% | [6]; at 3.7 µM 24% | [6]; [17] 53% | [7]; at 1.2 µM 10% | [7]; at 3.7 µM 13% | [7]; at 11.0 µM 55% | [8]; [17] 1% | [9]; at 1.2 µM 16% | [9]; at 3.7 µM 9% | [10]; [17] 61% | [11]; at 1.2 µM 34% | [11]; at 3.7 µM 69% | [12]; at 1.2 µM 17% | [12]; at 3.7 µM 26% | [12]; at 11.0 µM 48% | [13]; at 1.2 µM 7% | [13]; at 3.7 µM 18% | [13]; at 11.0 µM 63% | [14]; at 1.2 µM 34% | [14]; at 3.7 µM 31% | [15]; [17] 27% | [16]; at 1.2 µM 18% | [16]; at 3.7 µM 23%

CCCCCC(=O)c1ccc(O)cc1O
active: [1]; at 33.0 µM 90% | [1]; at 100.0 µM 98% | [2]; at 33.0 µM 91% | [2]; at 100.0 µM 99% | [3]; at 100.0 µM 98% | [4]; at 33.0 µM 93% | [4]; at 100.0 µM 99% | [5]; [17] 92% | [5]; at 33.0 µM 91% | [5]; [18] 98% | [5]; at 50.0 µM 89.2% | [5]; at 100.0 µM 97% | [7]; at 33.0 µM 90% | [7]; at 100.0 µM 98% | [8]; [18] 92% | [9]; at 33.0 µM 86% | [9]; at 100.0 µM 99% | [10]; [18] 90% | [11]; at 33.0 µM 93% | [11]; [18] 92% | [11]; at 100.0 µM 99% | [12]; at 33.0 µM 87% | [12]; at 100.0 µM 99% | [13]; at 33.0 µM 90% | [13]; at 100.0 µM 95% | [14]; at 33.0 µM 90% | [14]; at 100.0 µM 98% | [15]; [17] 97% | [15]; [18] 99% | [15]; at 50.0 µM 91.2%
inactive: [1]; at 1.2 µM -14% | [1]; at 3.7 µM 1% | [1]; at 11.0 µM 10% | [2]; at 1.2 µM -14% | [2]; at 3.7 µM -18% | [2]; at 11.0 µM -6% | [3]; at 1.2 µM 15% | [3]; at 3.7 µM 23% | [3]; at 11.0 µM 33% | [3]; at 33.0 µM 59% | [4]; at 1.2 µM 17% | [4]; at 3.7 µM -2% | [4]; at 11.0 µM 12% | [5]; at 1.2 µM -7% | [5]; at 3.7 µM -4% | [5]; at 11.0 µM 2% | [7]; at 1.2 µM -9% | [7]; at 3.7 µM -5% | [7]; at 11.0 µM -3% | [8]; [17] -5% | [9]; at 1.2 µM -3% | [9]; at 3.7 µM 8% | [9]; at 11.0 µM 1% | [10]; [17] 37% | [11]; at 1.2 µM 8% | [11]; at 3.7 µM 14% | [11]; [17] 33% | [11]; at 11.0 µM 40% | [12]; at 1.2 µM -3% | [12]; at 3.7 µM -4% | [12]; at 11.0 µM -18% | [13]; at 1.2 µM 7% | [13]; at 3.7 µM 10% | [13]; at 11.0 µM 20% | [14]; at 1.2 µM -19% | [14]; at 3.7 µM -2% | [14]; at 11.0 µM -6%

O=C1C(Cl)=C(Cl)C(Cl)(Cl)C(Cl)C1(Cl)Cl (configuration not stated)
inactive: [1]; at 1.2 µM 14% | [1]; at 3.7 µM 27% | [2]; at 1.2 µM 2% | [2]; at 3.7 µM 5% | [2]; at 11.0 µM 21% | [3]; at 1.2 µM 20% | [3]; at 3.7 µM 34% | [3]; at 11.0 µM 58% | [4]; at 1.2 µM 5% | [4]; at 3.7 µM 25% | [4]; at 11.0 µM 45% | [5]; at 1.2 µM 16% | [5]; at 3.7 µM 26% | [5]; [17] 21% | [5]; at 11.0 µM 58% | [6]; at 1.2 µM 8% | [6]; at 3.7 µM 29% | [6]; [17] 22% | [6]; at 11.0 µM 49% | [7]; at 1.2 µM 17% | [7]; at 3.7 µM 25% | [7]; at 11.0 µM 44% | [8]; [17] 30% | [10]; [17] 9% | [11]; at 1.2 µM 11% | [11]; at 3.7 µM 28% | [11]; [17] 5% | [11]; at 11.0 µM 59% | [12]; at 1.2 µM -14% | [12]; at 3.7 µM -6% | [12]; at 11.0 µM 54%
active: [1]; at 11.0 µM 71% | [1]; at 33.0 µM 99% | [1]; at 100.0 µM 99% | [2]; at 33.0 µM 94% | [2]; at 100.0 µM 99% | [3]; at 33.0 µM 90% | [3]; at 100.0 µM 99% | [4]; at 33.0 µM 99% | [4]; at 100.0 µM 99% | [5]; at 33.0 µM 99% | [5]; [18] 98% | [5]; at 50.0 µM 99.3% | [5]; at 100.0 µM 99% | [6]; at 33.0 µM 99% | [6]; [18] 99% | [6]; at 50.0 µM 99.5% | [6]; at 100.0 µM 99% | [7]; at 33.0 µM 99% | [7]; at 100.0 µM 99% | [8]; [18] 99% | [8]; at 50.0 µM 99.6% | [10]; [18] 96% | [10]; at 50.0 µM 96.8% | [11]; at 33.0 µM 99% | [11]; [18] 98% | [11]; at 50.0 µM 99.5% | [11]; at 100.0 µM 97% | [12]; at 33.0 µM 100% | [12]; at 100.0 µM 99%
